Test results published in PubChem BioAssay (NCI).
“And” between values parts separate entries of the source, which are not always exact repeats. Equal values may be shown once. Compounds without any hit were thinned out: in the full panel of roughly 83,000, 20% have a hit.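 48-hour exposure, single concentration, 96-well plates; percent growth endpoint where 0 means no net growth. Active: below 10.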 The source made the active and inactive calls.

Tested on: MDA-MB-468 breast
Test: NCI-60 one-dose screen, 48 h (100 = growth as untreated, 0 = no growth, -100 = all killed)
Settings: 10 µM unless noted

Structure (SMILES) | growth
Cc1sc2nc(N3CCCCC3)[nH]c(=O)c2c1C | 96.6% (inactive)
CN1C(=O)NC(c2ccc3c(c2)OCO3)C=C1c1ccccc1 (stereo not drawn) | 98.2% (inactive)
O=[N+]([O-])c1cccc(C2c3ccccc3Oc3ccccc32)c1 | 95.4% (inactive)
Cc1cccc(C)c1NC(=O)Nc1ccccc1 | 77.6% (inactive)
O=C(Nc1cccc(-n2cc(-c3ccncc3)c(-c3ccc(O)c(Cl)c3)n2)c1)Nc1ccc(Cl)c(C(F)(F)F)c1 | 10% (inactive)
CCN(CC)c1ccc(/C=N/NC(=O)c2ccc(NS(C)(=O)=O)cc2)c(O)c1 | -10.8% (active)
O=C1/C(=C/c2ccc(O)c(O)c2)COc2ccc(-c3ccccc3)cc21 | 6.16% (active)
O=C1NCN(CCO)CN1 | 99.9% (inactive)
COc1cc2nc3c(=O)n(CCN(C)C)cnn3c(=O)c2cc1OC | 104% (inactive)
CCOc1cc(Cl)c(C(C)NC(=O)c2cccc(OC)c2)cc1OCC (stereo not drawn) | -61.6% (active)
COc1ccccc1C(=O)/C=C/c1cc2cccc(OC)c2[nH]c1=O | -43.9% (active)
CC1=NN(c2ccccc2)C(=O)C1C(=O)c1ccccc1 (stereo not drawn) | 83.4% (inactive)
COc1ccc(-c2ccc(-c3ccc(C(=N)N)cn3)o2)cc1Cl | -9.43% (active)
COc1cc2c(cc1-c1c(C)noc1C)ncc1nc(C3CCC(F)(F)CC3)n([C@@H](C)COC(F)F)c12 | 39.3% (inactive)
C=C1C(=O)O[C@H]2[C@H]1CC/C(CNC(=O)/C=C/c1ccccc1F)=C\CC[C@@]1(C)O[C@@H]21 | -45.5% (active)
COC(=O)[C@]12CC[C@@H](C)[C@H](C)[C@@H]1C1=CC[C@@H]3[C@@]4(C)C(C=O)=C[C@@](C)(COC(C)=O)[C@@H]4[C@H](O)C[C@@]3(C)[C@]1(C)CC2 | -19.2% (active)
O=[N+]([O-])c1cnc(N2CCN(CC3CC3)CC2)nc1N1CCN(CC2CC2)CC1 | 76.9% (inactive)
O=C1/C(=C/c2ccc([N+](=O)[O-])s2)Oc2ccccc21 | -34.1% (active)
O=C(CN1C=NC2C(N3CCOCC3)=NC=NC21)c1cccc2ccccc12 (stereo not drawn) | 85.9% (inactive)
CC(=O)c1ccc(Nc2nc(SCC(C)C)nc(-c3ccc(F)cc3)c2C#N)cc1 | 118% (inactive)
S=c1[nH]c2cc(Cl)ccc2o1 | 99% (inactive)
C=CC(CC(c1ccccc1)(c1ccccc1)c1ccccc1)N(CC)CC (stereo not drawn) | 30.5% (inactive)

Structure (SMILES) | growth
CCOC(=O)/C(F)=C/C1CC1C1CCCCC1 (stereo not drawn) | 96.9% (inactive)
COc1ccccc1C(=O)NC(=S)Nc1ccc(-c2nc3ccccc3[nH]2)cc1 | 75.1% (inactive)
CNc1ncc(-c2ccc(C(F)(F)F)cc2)c(NC2CCCCCC2)n1 | 74.9% (inactive)
COCCOC(=O)COc1ccc(OC)cc1 | 95.6% (inactive)
CCCc1cc(=O)oc2c(C(=O)CC(C)C)c(O)c(CC=C(C)C)c(O)c12 | 1.81% (active)
O=C(/C=C\c1ccnc2ccccc12)c1ccc([N+](=O)[O-])cc1 | 57.5% (inactive)
Cc1c(C)c(N2C(=O)C=CC2=O)c(C)c(C)c1N1C(=O)C=CC1=O | 96.5% (inactive)
O=C(NCc1ccccc1)c1cccc([N+](=O)[O-])c1 | 93.8% (inactive)
C=C1C(=O)O[C@H]2[C@H]1CC/C(COC(=O)NCc1ccc(OC)cc1)=C\CC[C@@]1(C)O[C@@H]21 | 27.7% (inactive)
COc1ccc(C(O)c2cc3c(N)c(C(=O)Nc4ccccc4)sc3nc2C)cc1 (stereo not drawn) | 9.92% (active)
COc1cccc(Nc2nc(NCCO)c3ccccc3n2)c1 | 75.7% (inactive)
CCC(=O)N1C/C(=C/c2ccc(Cl)cc2)C(=O)/C(=C/c2ccc(Cl)cc2)C1 | -84.5% (active)
O=c1[nH]c2ccccc2cc1CSc1ccccc1Nc1nccc(-c2ccc(Cl)cc2)n1 | 99.3% (inactive)
CCO/C=N/S(=O)(=O)c1cc2c(cc1Cl)NC=NS2(=O)=O | 98.3% (inactive)
O=P(O)(O)OCC1OC(n2cnc3c(NCc4ccccc4)ncnc32)C(O)C1O (stereo not drawn) | -28.6% (active)
COc1cc(OC)c(C(=O)/C=C/c2cc3c(cc2OCc2ccccc2)OC(C)(C)CC3)cc1CC=C(C)C | 26.2% (inactive)
CC(=O)Nc1ccc([I+]c2ccc([N+](=O)[O-])cc2)cc1 | 41.7% (inactive)
Clc1ccc(Nc2ncc(Cc3cccc(Cl)c3Cl)s2)cc1 | 99.4% (inactive)
COc1ccc(/C=N/c2cc(C(C)(C)C)nn2-c2ccccc2)cc1 | 124% (inactive)
CCOC(=O)C(=Cc1cccc(C#N)c1)C(=O)OCC | 43% (inactive)
COc1cc(C(=O)c2ccc3c(c2)OCO3)cc(OC)c1OC | 9.88% (active) and -4.92% (active)
BrC/C=C/C[P+](c1ccccc1)(c1ccccc1)c1ccccc1 | 3.78% (active)

Structure (SMILES) | growth
Nc1c2ccccc2nc2ccccc12 | -45.4% (active) and 2.95% (active) and 23% (inactive)
Cc1ccc(OC(=O)c2ccccc2)cc1 | 107% (inactive)
FC(F)(F)Sc1ccc(/C=C/c2cc(/C=C/c3ccc(SC(F)(F)F)cc3)n(-c3ccccc3)n2)cc1 | 95.8% (inactive)
CC(Oc1ccc(Cl)cc1)c1ccccc1 (stereo not drawn) | 99.9% (inactive)
CCc1ccc(CCC(=O)Nc2ncc(Cc3ccccc3)s2)o1 | 28.1% (inactive)
Nc1ncnc2c1N=C(c1ccc(F)cc1)CC(c1sc(Cl)nc1Cl)N2 (stereo not drawn) | 91.4% (inactive)
O=C(NCCNc1nccc(-c2c(-c3cccc(F)c3)nc3sccn23)n1)c1ccc(Cl)cc1 | 67.8% (inactive)
CCC(c1ccc(OC)cc1)C(CC)c1ccc(O)c(CN2CCCCC2)c1 (stereo not drawn) | 22.9% (inactive)
CCN(CC)CCOc1ccc(C(=C(c2ccccc2)C2CCCC2)c2ccc(OCCN(CC)CC)cc2)cc1 | -77.5% (active)
CCN1CCN(c2nc3ccccc3c3c(=O)c4cc(F)ccc4sc23)CC1 | 70.9% (inactive)
Cc1ccnc2c(OCc3ccccc3)cccc12 | 34.2% (inactive)
COc1ccc(/C=N/NC(=O)c2cnn3c2NC(c2ccccc2)C3)cc1OC (stereo not drawn) | 34.8% (inactive)
CCC(C)NCC(=O)O (stereo not drawn) | 100% (inactive)
C=NNc1ccccc1 | 91.2% (inactive)
CC(=O)c1sc(-c2ccc(F)cc2)cc1O | 111% (inactive)
COc1ccc(S(=O)(=O)Nc2c(/C=C\c3cc(OC)c(OC)c(OC)c3)ccc(OC)c2O)cc1 | 10.9% (inactive)
CN1CCN(c2ccc(Nc3nc(NCCNC(=O)c4ccc(F)cc4)c4sccc4n3)cc2)CC1 | 48.4% (inactive)
Cc1ccc(CS/C(=C\c2ccc([N+](=O)[O-])cc2)C(=O)c2ccc(F)cc2)cc1 | 81.1% (inactive)
O=S(=O)(NCCNc1nccc(-c2c(-c3ccc(O)cc3)nc3sccn23)n1)c1cccc2ccccc12 | 94.6% (inactive)
CCOC(=O)C#Cc1c(C(=O)OCC)nnn1Cc1ccc([N+](=O)[O-])cc1 | -19.6% (active)
Cc1ccc(C)n1-c1ccccc1-n1c(C)ccc1C | 104% (inactive)
N=c1c2cc(-c3ccccc3)oc2ncn1/N=C/c1ccc(Cl)cc1 | 88.2% (inactive)

Structure (SMILES) | growth
C=C1C(=O)O[C@@H]2C[C@@H](C)[C@H](OC)CC(=O)[C@](C)(OC(C)=O)C[C@H](OC(=O)/C(C)=C\C)[C@@H]12 | 54.5% (inactive)
O=C(O)c1cc([N+](=O)[O-])ccc1Oc1ccccc1 | 101% (inactive)
O=C(NNc1nc(N2CCCC2)nc(N2CCCC2)n1)c1ccccc1 | 112% (inactive)
c1ccc2c(c1)nc(-n1ccnc1)c1nc3ccccc3n12 | 76% (inactive)
C#C[C@@]1(O)[C@@H](CO)O[C@@H](n2cc(I)c3c(N)ncnc32)[C@@H]1O | -37.7% (active)
O=C1CC[C@@H](C(=O)N[C@H]2CSSC[C@@H](C(=O)NCCc3ccccc3)NC(=O)[C@H](Cc3ccccc3)NC(=O)[C@@H]3CCCN3C(=O)[C@@H]3CCCN3C2=O)N1 | 90.2% (inactive)
Cc1ccsc1-c1ccc2c(c1)COC2(CCCN(C)C)c1ccc(F)cc1 (stereo not drawn) | -8.34% (active)
CCCCCCCCCCCCNC(=S)N/N=C/c1ccccc1O | 53.1% (inactive)
CC(Br)C(Br)c1cc2c(cc1Br)OCO2 (stereo not drawn) | 96.8% (inactive)
Oc1cccc2ccc(N/N=C/c3cc(CN4CCOCC4)c(O)c4ncccc34)nc12 | -24.6% (active)
O=C(CSc1nnc(Cc2ccccc2Nc2c(Cl)cccc2Cl)n1-c1ccccc1)N1N=C(c2ccc3ccccc3c2)CC1c1ccc(Cl)cc1 (stereo not drawn) | 114% (inactive)
O=C(CCc1nnc2sc(/C=C\c3ccccc3)nn12)c1nc2ccccc2[nH]1 | 76.7% (inactive)
COc1cc2c(cc1O)[C@@]1(C)[C@H](c3ccccc3Br)OC(=O)N1CC2 | 61.1% (inactive)
CCCCN(C=S)CCCC | 101% (inactive)
COC(=O)c1ccc2c(C(=Nc3ccc(N(C)C(=O)CN4CCN(C)CC4)cc3)c3ccccc3)c(O)[nH]c2c1 | 91% (inactive)
COC1=CC(c2ccc[nH]2)=N/C1=C\c1[nH]c(C)c(C(=O)CCCCC(=O)NC(C)(C)C)c1C | 33.9% (inactive)
C[C@@H](O)[C@H]1C(=O)N2C(C(=O)O)=C(SC3CN[C@H](C(=O)N(C)C)C3)[C@H](C)[C@H]12 (stereo partly drawn) | 100% (inactive)
CCO/C=N/C1=C(C#N)C(c2ccc(OC)cc2)c2sc3c(C)cccc3c2O1 (stereo not drawn) | -13% (active)
NC1=C(C/C(N)=N\O)C(c2ccccc2Cl)c2c(ccc3ccccc23)O1 (stereo not drawn) | 61.6% (inactive)
COC(=O)/C(=C\c1c(-c2ccccc2)[nH]c2ccccc12)S(C)(=O)=O | 36.3% (inactive)
CCCCCC1CCCCN1C(=O)OCC (stereo not drawn) | 150% (inactive)
C=C(C)[C@@H]1CC[C@@]2(C(=O)O)CC[C@]3(C)C(CCC4[C@@]5(C)CCC(OS(=O)(=O)c6ccccc6)C(C)(C)C5CC[C@]43C)C12 (stereo partly drawn) | 53.9% (inactive)
